Experiment [1] in a line: optical density shifts of acrAB sulA E. coli – strain DRC41, OD650, 48 h, E. coli filamentation inducer project, primary screen (AID 1152).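 Further: E. coli MC1000 strain DRC41 lacking acrAB efflux pump and sulA.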 Conditions: higher = more signal, called active from +8 up or from −8 down.
Experiment [2] can be described thus: probe aLefty1 binding on compound microarray – biochemical, small-molecule microarray, 635/667 nm fluorescence, primary screen (AID 1153).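 Further: score merges spot fluorescence with signal-to-noise ratio from the scanned slide images.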 The conditions noted are these: higher = more signal.
The nature of experiment [3]: plasmodial surface anion channel blockers, osmotic lysis – cell-based, P. falciparum Indochina, OD700, 1 h, primary screen (AID 1154). Conditions: P. falciparum Indochina infected RBC osmotic lysis, higher = more signal, called active from +8 up or from −8 down.
Experiment [4] can be described thus: plasmodial surface anion channel blockers, osmotic lysis – cell-based, P. falciparum Indochina, OD700, 2 h, primary screen (AID 1155).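 Further: lysis reports solute entry through the parasite surface anion channel PSAC.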 Conditions: P. falciparum Indochina infected erythrocytes, higher = more signal, called active from +8 up or from −8 down.
The nature of experiment [5]: changes in parasitized red cell lysis, either direction – P. falciparum Indochina, OD700, 3 h, PSAC antagonist project, primary screen (AID 1156). Conditions: P. falciparum-infected erythrocytes, osmotic lysis, higher = more signal, called active from +8 up or from −8 down.
A short description of experiment [6]: plasmodial surface anion channel blockers, osmotic lysis – cell-based, P. falciparum Indochina, OD700, 18 h, primary screen (AID 1157). Conditions: P. falciparum Indochina infected erythrocytes, osmotic lysis OD700, 18 h; higher = more signal, called active from +8 up or from −8 down.
Experiment [7] is described as follows: S6 kinase pathway phospho-S6 level changes – cell-based, A549, cytoblot, luminescence, serum-stimulated, primary screen (AID 1158).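 Further: serum-stimulated A549 lung adenocarcinoma cells; signal is phosphorylated S6 detected by cytoblot immunostaining with HRP secondary.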 The conditions noted are these: 5 h, higher = more signal.
Experiment [8] has as its target NADPH oxidase 2 (Homo sapiens) (UniProt P04839). Nature of the experiment: compounds shifting NOX2 Amplex Red fluorescence – cell-based, HEK293-NOX2, PMA-stimulated, NOX inhibitor project, primary screen (AID 1159). Further: test concentration not given here. The conditions noted are these: 45 min, higher = more signal, called active from +8 up or from −8 down.
The target in experiment [9] is NADPH oxidase 4 (Homo sapiens) (UniProt Q9NPH5). Nature of the experiment: compounds shifting NOX4 Amplex Red fluorescence – cell-based, HEK293-NOX4, tetracycline-induced, NOX inhibitor project, primary screen (AID 1160). The conditions noted are these: HEK293-NOX4, Amplex Red H2O2 fluorescence, 45 min; higher = more signal, called active from +8 up or from −8 down.
The target in experiment [10] is NADPH oxidase 5 (Homo sapiens) (UniProt Q96PH1). In words: compounds shifting NOX5 Amplex Red fluorescence – cell-based, HEK293-NOX5, NOX inhibitor project, primary screen (AID 1161). Conditions: HEK293-NOX5, ionomycin, 45 min, higher = more signal.

Activity calls are given as the source filed them.

Chain of NADPH oxidase 4 (Homo sapiens) (Q9NPH5 whole entry, looked up): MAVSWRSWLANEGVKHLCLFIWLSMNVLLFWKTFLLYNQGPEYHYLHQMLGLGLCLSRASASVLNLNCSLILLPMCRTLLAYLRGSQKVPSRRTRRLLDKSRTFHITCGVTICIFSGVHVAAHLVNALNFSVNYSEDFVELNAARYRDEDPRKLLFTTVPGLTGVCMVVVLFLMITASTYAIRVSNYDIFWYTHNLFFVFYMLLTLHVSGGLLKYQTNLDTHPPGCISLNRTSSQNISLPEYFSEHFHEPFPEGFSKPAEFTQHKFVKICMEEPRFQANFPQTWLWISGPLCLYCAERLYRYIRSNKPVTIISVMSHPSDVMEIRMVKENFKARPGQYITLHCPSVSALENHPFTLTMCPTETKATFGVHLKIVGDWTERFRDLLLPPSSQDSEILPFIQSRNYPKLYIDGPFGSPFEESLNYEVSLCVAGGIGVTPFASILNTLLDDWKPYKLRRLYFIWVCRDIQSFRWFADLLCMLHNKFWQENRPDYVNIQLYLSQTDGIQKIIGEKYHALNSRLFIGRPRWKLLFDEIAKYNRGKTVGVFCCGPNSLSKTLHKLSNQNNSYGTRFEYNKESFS
Chain of NADPH oxidase 5 (Homo sapiens) (Q96PH1 whole entry, looked up): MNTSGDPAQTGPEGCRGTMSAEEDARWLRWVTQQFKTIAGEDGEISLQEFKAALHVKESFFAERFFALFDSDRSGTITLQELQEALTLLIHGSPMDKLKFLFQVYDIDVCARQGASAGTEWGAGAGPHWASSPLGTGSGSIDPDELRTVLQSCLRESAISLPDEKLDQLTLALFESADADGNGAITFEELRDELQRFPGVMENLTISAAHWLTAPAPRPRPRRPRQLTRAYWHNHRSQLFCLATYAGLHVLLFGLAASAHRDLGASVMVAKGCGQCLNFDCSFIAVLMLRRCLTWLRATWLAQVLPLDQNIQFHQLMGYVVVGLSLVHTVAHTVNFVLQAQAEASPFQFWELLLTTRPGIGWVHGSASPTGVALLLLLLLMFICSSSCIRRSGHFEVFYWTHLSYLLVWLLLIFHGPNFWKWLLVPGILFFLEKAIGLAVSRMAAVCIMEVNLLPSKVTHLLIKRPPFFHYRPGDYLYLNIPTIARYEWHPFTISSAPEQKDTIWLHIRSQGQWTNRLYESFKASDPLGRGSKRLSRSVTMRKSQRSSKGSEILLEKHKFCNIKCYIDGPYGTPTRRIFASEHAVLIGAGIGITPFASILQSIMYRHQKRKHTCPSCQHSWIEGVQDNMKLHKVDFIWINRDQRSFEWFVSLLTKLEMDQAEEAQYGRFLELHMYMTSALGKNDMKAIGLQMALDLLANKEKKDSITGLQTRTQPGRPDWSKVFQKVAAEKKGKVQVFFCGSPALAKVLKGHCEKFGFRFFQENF
Chain of NADPH oxidase 2 (Homo sapiens) (P04839 whole entry, looked up): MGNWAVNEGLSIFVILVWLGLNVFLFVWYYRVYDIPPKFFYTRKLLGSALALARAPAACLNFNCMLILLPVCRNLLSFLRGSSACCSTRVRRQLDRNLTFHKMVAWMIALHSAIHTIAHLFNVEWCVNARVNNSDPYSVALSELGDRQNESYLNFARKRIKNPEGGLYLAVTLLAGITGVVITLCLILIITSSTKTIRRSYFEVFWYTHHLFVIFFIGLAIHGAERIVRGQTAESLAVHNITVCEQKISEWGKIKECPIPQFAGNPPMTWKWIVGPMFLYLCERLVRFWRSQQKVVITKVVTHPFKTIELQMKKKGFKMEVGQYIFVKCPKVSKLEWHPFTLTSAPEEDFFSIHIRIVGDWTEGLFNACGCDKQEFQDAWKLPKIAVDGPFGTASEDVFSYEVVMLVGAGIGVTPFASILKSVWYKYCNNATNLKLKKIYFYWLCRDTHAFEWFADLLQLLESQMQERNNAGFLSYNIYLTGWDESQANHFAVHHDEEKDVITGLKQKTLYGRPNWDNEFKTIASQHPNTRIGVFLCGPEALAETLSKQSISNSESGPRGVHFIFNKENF

Consider `O[C@@H](Cc1ccccc1)[C@@H](/C=C/C1CC1)N(CC#Cc1ccccc1)Cc1cccc(Cl)c1`, for which the z-score was 1.96 (inactive) in [1]; 1.49 (inactive) in experiment [3]; 0.761 (inactive) in experiment [4]; 0.124 (inactive) in experiment [5]; 0.23 (inactive) in [6]; 0.715 in [7]. In addition, the z-score was 0.166 (inactive) in experiment [8], 0.727 (inactive) in experiment [9] and -0.406 in [10]. For the same molecule, in [2], the composite z-score stood at 0.161.

Take `Cc1cc(C)cc(N2C(=O)CSC2c2cccc([N+](=O)[O-])c2)c1` (stereo not given): the z-score was 0.421 (inactive) in experiment [1]; 0.385 (inactive) in [3]; -0.414 (inactive) in [4]; 0.652 (inactive) in [5]; -0.237 (inactive) in [6]; -0.261 in experiment [7]. Besides, the z-score in [8] is -1.02 (inactive); in experiment [9], -0.364 (inactive); in [10], 0.483. In addition, the composite z-score in experiment [2] was -0.0046.

In the case of `COC(=O)c1c(CC[C@@H](CO)NC(=O)N[C@H](Cn2cc(C3(O)CCCCC3)nn2)C(C)C)oc(C(C)=O)c1C(=O)OC`, the z-score in experiment [1] is 1.51 (inactive); in experiment [3] it was 1.45 (inactive); in [4], -0.141 (inactive); in [5], 1.02 (inactive); in experiment [6], -0.152 (inactive); in experiment [7], 2.22. Moreover, the z-score in experiment [8] was -3.25 (inactive); in experiment [9], -0.839 (inactive); in experiment [10] it was 0.655. The molecule also yielded a composite z-score in experiment [2] of 0.102.

`CN(C)c1ccc(C(O)C2C=CC3C(=O)N(c4ccccc4)C(=O)C3N2Nc2ccc([N+](=O)[O-])cc2)cc1` (stereo not given): the z-score in experiment [1] is -1.16 (inactive); in [3] it was 4.9 (inactive); in experiment [4], 1.16 (inactive); in [5], 1.69 (inactive); in experiment [6], 0.73 (inactive); in [7] it was -0.503. The figures for the z-score in experiment [8], in experiment [9] and in experiment [10] were -1.95 (inactive), -4.56 (inactive) and -4.69, respectively. The molecule further yielded a composite z-score in experiment [2] of 0.388.

`CCOC(=O)C1CCCCN1` (stereo not given): the z-score in experiment [1] is -0.641 (inactive); in [3], -0.536 (inactive); in [4], 0.0175 (inactive); in experiment [5] it was -0.965 (inactive); in experiment [6] it was 0.0086 (inactive); in experiment [7], -0.0896. Also, the z-score is 0.0494 (inactive) in experiment [8], 0.0488 (inactive) in [9] and -0.117 in experiment [10]. The molecule also displayed a composite z-score in [2] of 1.08.

For the molecule `C=CCC(OC(C)=O)[C@@H]1[C@@H](N(Cc2cccc3ccccc23)C(=O)Cc2ccc(OC)cc2)c2cc(OCCCO)ccc2N1C(=O)c1ccc2ccccc2n1` (stereo not given in full), the z-score in experiment [1] is -0.899 (inactive); in experiment [3] it was 2.1 (inactive); in experiment [4], 0.786 (inactive); in [5] it was 0.714 (inactive); in [6], 0.385 (inactive); in experiment [7] it was 0.135. Besides, the z-score in experiment [8] is -1.4 (inactive); in experiment [9], -0.588 (inactive); in [10], -1.25. The composite z-score in experiment [2] was found to be 0.164.

Consider `COC(=O)[C@@]1(Cc2ccc(F)cc2)[C@H]2c3cc(C(=O)N(C)C)n(CCc4ccc(O)c(OC)c4)c3C[C@H]2CN1C(=O)c1ccccc1`, for which the z-score in experiment [1] was -1.22 (inactive); in experiment [3] it was -0.951 (inactive); in [4], 0.236 (inactive); in experiment [5], -0.722 (inactive); in [6] it was 0.667 (inactive); in experiment [7], -0.824. The z-score was -0.0241 (inactive) in experiment [8], -0.627 (inactive) in experiment [9] and -0.245 in experiment [10]. The molecule also came in with a composite z-score in experiment [2] of 1.63.

As for `CN(C)CCCNC(=O)[C@@H]1c2ccccc2C(=O)N(Cc2ccccc2Cl)[C@H]1c1ccc(CO)cc1`, the z-score is 0.681 (inactive) in [1]; 3.77 (inactive) in experiment [3]; 0.603 (inactive) in [4]; 1.68 (inactive) in [5]; 0.599 (inactive) in [6]; 0.517 in experiment [7]. In addition, the z-score in experiment [8] was 0.277 (inactive); in experiment [9], 0.691 (inactive); in experiment [10], -0.0877. This molecule also showed a composite z-score in [2] of 0.022.

As to `CCOC(=O)C1=C[C@@H](c2ccccc2)N(S(=O)(=O)c2ccc(C)cc2)[C@H]1c1ccccc1Cl`, the z-score in experiment [1] was -1.18 (inactive); in [3] it was 1.35 (inactive); in [4] it was 1.16 (inactive); in experiment [5], -0.0415 (inactive); in experiment [6], 0.805 (inactive); in experiment [7] it was -0.48. The z-score in experiment [8] is 0.574 (inactive); in experiment [9], 0.138 (inactive); in experiment [10], 0.405. In experiment [2], this molecule displayed a composite z-score of 0.138.

As to `CC1CC/C=C\[C@H]2OC34C=CCN(c5ccc(Cl)cc5)C(=O)[C@H]3N(CCCCCO)C(=O)[C@]4(C)C2C(=O)O1` (stereo not given in full), the z-score in experiment [1] was -0.351 (inactive); in experiment [3] it was -0.585 (inactive); in experiment [4] it was 0.231 (inactive); in [5] it was -0.175 (inactive); in experiment [6], 0.0119 (inactive); in [7], -0.157. For the same molecule, the z-score was 0.57 (inactive) in experiment [8], -0.261 (inactive) in experiment [9] and 1.05 in experiment [10]. Moreover, the composite z-score in experiment [2] is -0.101.

For the molecule `O=C1OCC=C[C@H]2OC34C=CCN(Cc5ccccc5)C(=O)[C@H]3N(CCCCCCO)C(=O)[C@@H]4[C@@H]12` (stereo not given in full), the z-score is 2.56 (inactive) in experiment [1]; 0.987 (inactive) in [3]; -0.567 (inactive) in experiment [4]; -0.368 (inactive) in experiment [5]; -0.924 (inactive) in experiment [6]; 1.02 in experiment [7]. Further, the z-score in experiment [8] was 1.22 (inactive); in experiment [9] it was -0.272 (inactive); in [10] it was 1.87. In experiment [2], this molecule showed a composite z-score of -0.152.

With `O=C(NCc1ccccc1)[C@@H]1c2ccccc2C(=O)N(Cc2ccccc2C(F)(F)F)[C@H]1c1ccc(CO)cc1`, the z-score in experiment [1] is 0.546 (inactive); in experiment [3], 3.68 (inactive); in experiment [4], 0.75 (inactive); in experiment [5], 1.53 (inactive); in experiment [6], 0.207 (inactive); in experiment [7] it was 0.0835. Also, the values for the z-score in experiment [8], in [9] and in [10] were -1.13 (inactive), 0.914 (inactive) and -0.366, respectively. For the same molecule, the composite z-score in experiment [2] is -0.0731.

Source of the values: PubChem BioAssay.
